Results on 88 compounds are retold here after PubChem BioAssay AID2314 (National Center for Advancing Translational Sciences (NCATS), 2010).

Values joined by “and” are separate entries in the source; they are usually repeats but may differ in a detail not shown here. Identical values can stand only once. About 37,000 (12%) of roughly 300,000 compounds were called active. Cut-off read from the data, not from the text of the source: active = max response mostly above about 13% (no sharp cut-off); inactive = mostly below about 14%. The entries come from a sample that favours actives as a whole.

A short description of this test: Cycloheximide Counterscreen for Small Molecule Inhibitors of Shiga Toxin. Note: read at 38.3 µM for the half of the compounds with a filed dose; 0% is about no effect. The note with it: cell reporter, cycloheximide protein synthesis inhibition counterscreen; stronger effect = higher value. A general note: A counterscreen serves to expose hits that act by an unwanted route or on another target.
With `O=C(CSc1nc2ccccc2c(=O)[nH]1)Nc1nc(-c2ccc(Br)cc2)cs1`, the max response was 3.64% (inactive).

Take `Cc1nc(N)sc1N=Nc1c(C)n(C)n(-c2ccccc2)c1=O`: the max response is -1.65% (inactive).

Consider `C/C(=N\NC(=S)NCc1ccccc1)C1CCCCC1`, for which the max response was -2.61% (inactive).

Regarding `CCn1c(SCC(=O)Nc2nc(C)cs2)nnc1C(C)NC(=O)c1ccccc1` (stereo not drawn), the max response is 1.33% (inactive).

On to `COc1ccc(C)cc1-n1nnnc1SCC(=O)c1cc(C)n(Cc2ccco2)c1C`, for which the max response was 27.1% (inactive).

Consider `Cc1cccc(N2CCN(S(=O)(=O)c3ccc(-c4cc(C)no4)s3)CC2C)c1` (stereo not drawn), for which the max response was -3.69% (inactive).

As for `Cc1oc(-c2ccccc2Cl)[n+]([O-])c1C`, the max response is -1.24% (inactive).

Consider `Cc1ccc(C(CNC(=O)Nc2cccc(C)c2)N2CCN(C)CC2)cc1` (stereo not drawn), for which the max response was -4.7% (inactive).

Consider `CC1CCCCC1NC(=O)/C(C#N)=C/C=C/c1ccccc1[N+](=O)[O-]` (stereo not drawn), for which the max response is 32.9% (active).

As to `COC(=O)Cc1ccc(N(Cc2ccccc2F)S(=O)(=O)c2ccc(Br)cc2)cc1`, the max response was -4.43% (inactive).

Consider `Cc1ccc2c(c1)C(c1ccccc1)N(C(=O)c1ccc(F)cc1)CC(=O)N2` (stereo not drawn), for which the max response was -3.35% (inactive).

As to `Cc1cccc(Nc2ccccc2C(=O)NCc2ccco2)c1C`, the max response was -4.07% (inactive).

With `O=C(CN(C(=O)c1csnn1)c1cccc(Cl)c1)NC1CCCC1`, the max response is 4.33% (inactive).

`COc1ccc(OCCCON2C(=O)c3ccccc3C2=O)cc1`: the max response is -3.07% (inactive).

Take `COc1cc(OC)c(-n2cc(-c3ccc(Cl)cc3)[nH]c2=O)cc1Cl`: the max response is 0.883% (inactive).

In the case of `Cc1cc(N/N=C/c2ccccc2F)c2ccccc2n1`, the max response was -1.58% (inactive).

`O=C(CS(=O)(=O)Cc1ccccc1)NCC1CCCO1` (stereo not drawn): the max response is -0.705% (inactive).

Turning to `COc1ccc(Nc2ncc(F)c(N3CCOCC3)n2)cc1`, the max response was 27.6% (active).

In the case of `Cc1[nH]c2ccccc2c1C(=O)COC(=O)C(C)C`, the max response was 17.9% (active).

`O=C(COC(=O)c1ccc(S(=O)(=O)N2CCc3ccccc3C2)cc1)NC(=O)NCc1ccco1`: the max response is 6.51% (inactive).

`O=C(CSc1ncn[nH]1)Nc1nsc(-c2ccccc2)n1`: the max response was 15.2% (inactive).

Regarding `Clc1ccc(-n2nnnc2-c2cnc(-c3ccccn3)nc2-c2cccs2)cc1`, the max response is -3.52% (inactive).

Turning to `Cc1cccc(C(=O)NC(=S)N(C)C2CCCCC2)c1`, the max response is 61% (active).

As to `O=C(Nc1cccc(F)c1)NC1CCCc2ccccc21` (stereo not drawn), the max response was -2.71% (inactive).

With `Cc1ccnc(NC(=O)Cn2ccc([N+](=O)[O-])n2)c1`, the max response was -1.7% (inactive).

As for `O=C(Nc1ccc(Br)cn1)c1ccc([N+](=O)[O-])o1`, the max response is 48.9% (active).

For the compound `Clc1cccc(Cl)c1Cn1nnc(-c2cccs2)n1`, the max response is 1.15% (inactive).

For `COC(=O)c1ccc(NC(=O)CSc2nnc(CNc3ccc(OC)cc3)n2C)cc1`, the max response was 15.4% (active).

Regarding `Cc1ccc(Nc2ccccc2N)cc1`, the max response is 33.2% (active).

`Cc1ccc(C)c(N2C(=O)CS/C2=N\NC(=O)c2ccccc2Cl)c1`: the max response was -3.78% (inactive).

With `CCN1C(=NCCc2cccnc2)N[C@@H](c2ccccc2)C(C(=O)OC)=C1C`, the max response is 1.37% (inactive) and -1.46% (inactive).

On to `O=C(COC(=O)c1ccc2c(c1)OCCO2)NCc1ccccc1`, for which the max response is 10.5% (inactive).

Regarding `O=C(CCS(=O)(=O)c1ccc2c(c1)NC(=O)CS2)NCc1ccccc1Cl`, the max response was -3.16% (inactive).

As to `O=C1N=C(N2CCCC2)S/C1=C\c1cccc(Br)c1`, the max response was 20.2% (active).

Take `O=c1c2ccccc2nnn1CSc1nc2sc3c(c2c(=O)n1CC1CCCO1)CCC3` (stereo not drawn): the max response is -2.17% (inactive).

As to `CCN(CC)c1ccc([N+](=O)[O-])c2cccnc12`, the max response is 0.792% (inactive).

With `COC(=O)[C@H](Cc1ccccc1)NC(=O)N1CC(C)OC(C)C1` (stereo partly drawn), the max response was 0.915% (inactive).

Consider `COc1ccccc1N1CCN(C(=O)CSc2ncnc3c2cnn3-c2ccc(C)c(C)c2)CC1`, for which the max response was 44.7% (active).

With `CC(=NCc1ccc2c(c1)OCO2)C1=C(O)c2ccccc2C1=O`, the max response was 14.2% (active).

As for `CCCc1nc2ccccc2c(=O)n1/N=C/c1ccc(O)c(O)c1`, the max response is -1.03% (inactive).

On to `O=C(Nc1ccc(F)cc1)C1CCN(C(=O)c2ccc([N+](=O)[O-])cc2)CC1`, for which the max response is 3.26% (inactive).

`COc1cc(Cl)c(C)cc1NC(=O)CN1CCCCCC1`: the max response is 0.423% (inactive).

On to `CCOC(=O)C(=O)Nc1nc(-c2ccccc2)c(CC)s1`, for which the max response was -3.08% (inactive).

As to `O=C1C2C3C=CC(C4CC34)C2C(=O)N1c1nccs1` (stereo not drawn), the max response is -4.99% (inactive).

Consider `CCOc1ccc(C(=O)CCN2CCOCC2)cc1`, for which the max response was 9.26% (inactive).

On to `CCOC(=O)c1c(NC(=O)c2ccc(S(=O)(=O)N(C)CC3CCCO3)cc2)sc2c1CC(C)(C)NC2(C)C` (stereo not drawn), for which the max response was -4.44% (inactive).

In the case of `COc1ccc(CCNC(=O)c2ccccc2OCc2ccccc2)cc1`, the max response is -1.84% (inactive).

With `CC(=O)Nc1ccc(NS(=O)(=O)c2ccc3c(c2)NC(=O)CC(=O)N3)cc1`, the max response is -2.79% (inactive).

As for `Cc1ccc(SCCC(=O)Nc2cc(C)on2)cc1`, the max response was 5.3% (inactive).

On to `O=C(NCCCN1CCCC1=O)C(=O)NCC1OCCN1S(=O)(=O)c1ccc(Br)cc1` (stereo not drawn), for which the max response was 0.895% (inactive).

Turning to `CCCCOC(=O)c1ccc(NC(c2ccc(C)cc2)P(=O)(OC)OC)cc1` (stereo not drawn), the max response is -2.29% (inactive).

In the case of `O=C(COC(=O)c1ccccc1)Nc1ccccc1Sc1ccccc1`, the max response is 9.64% (inactive).

For `CN(C)CCCN(C(=O)c1ccc(S(=O)(=O)N2CCCc3ccccc32)cc1)c1nc2ccc(F)cc2s1`, the max response is 0.524% (inactive).

For the compound `COc1ccc(Cl)cc1NC(=O)C(C)N1CCc2ccccc21` (stereo not drawn), the max response is -0.595% (inactive).

With `O=[N+]([O-])c1ccccc1NCc1ccccc1Cl`, the max response was 0.768% (inactive).

Consider `Cc1ccc(C(=O)NCC(=O)OCC(=O)NC2CCCCCCC2)cc1`, for which the max response is -2.63% (inactive).

Regarding `COc1ccc(/C=N/NC(=O)c2ccc(Cl)cc2)cc1COC(C)=O`, the max response was 1.21% (inactive).

As to `C=CCN(CC=C)S(=O)(=O)c1ccc(C(=O)Nc2nc3c(s2)CCc2ccccc2-3)cc1`, the max response was -6.15% (inactive).

In the case of `O=C(c1ccccc1)N1CCN(C(=O)c2cc3nc(-c4ccccc4)cc(C(F)(F)F)n3n2)CC1`, the max response is -1.97% (inactive).

With `CCN1CCc2nc(NC(=O)c3cc(F)c(F)cc3Cl)sc2C1`, the max response was 18.8% (active).

On to `C/[N+]([O-])=C\c1ccc([N+](=O)[O-])o1`, for which the max response is 8.46% (inactive).

`C/C(=N\NC(=O)c1cccc([N+](=O)[O-])c1)c1cccnc1`: the max response was 11.9% (inactive).

Take `CN(c1ccc(OCC(=O)O)cc1)S(=O)(=O)c1ccc2ccccc2c1`: the max response was -2.07% (inactive).

`O=C(NC(Cc1c[nH]c2ccccc12)C(=O)O)/C(=C/c1ccco1)NC(=O)c1ccccc1` (stereo not drawn): the max response was 7.91% (inactive).

In the case of `CCc1ccccc1NC(=O)c1ccc2c(c1)CCN2S(C)(=O)=O`, the max response is -1.1% (inactive).

On to `CCCCC(=O)Nc1c2c(nn1-c1ccc([N+](=O)[O-])cc1)CS(=O)(=O)C2`, for which the max response is -4.82% (inactive).

As to `O=C(/C=C/c1ccco1)NC(=S)N1CCCCC1`, the max response is 25.7% (active).

Regarding `Cc1ccc(NC(=O)CN(C)C(=O)c2ccc(Br)o2)cc1`, the max response was -4.89% (inactive).

For the compound `CC(=O)NC1=NN(C(C)=O)C(C)(c2ccc(C)cc2)S1` (stereo not drawn), the max response was -3.23% (inactive).

Turning to `COC(=O)c1[nH]c2ccccc2c1NC(=O)CN1CCCc2ccccc21`, the max response was 13.2% (inactive).

With `CN1CCN(c2ccc(NC(=O)c3ccc4c(c3)OCCO4)cc2Cl)CC1`, the max response is 39.3% (active).

Regarding `C=CCN1C=C2C(=O)C(C)(OC(=O)CCc3ccccc3)C(=O)C=C2C=C1c1ccc(C#N)cc1` (stereo not drawn), the max response was -1.82% (inactive).

Take `O=C(NCCN1CCOC1=O)C1CCC(=O)N(CCc2ccc(Cl)cc2)C1` (stereo not drawn): the max response was -3.62% (inactive).

On to `Cc1cc(C)c(SCCc2ccncc2)c(C)c1`, for which the max response was 1.01% (inactive).

For the compound `Fc1ccc2c(c1)C(c1cccnc1)=NNC(c1cccs1)=N2`, the max response was 14.7% (inactive).

Consider `COc1ccc(CCNC(=O)C2CC3Cn4c(nc5cc(C)c(C)cc54)C3N2C)cc1` (stereo not drawn), for which the max response was -2.66% (inactive).

Regarding `O=C1C2C3C=CC(C4CC34)C2C(=O)N1/N=C/c1ccc(-c2ccccc2[N+](=O)[O-])o1` (stereo not drawn), the max response is 13.3% (active).

`Cc1ccc2c(c1)N(CC(=O)N1CCOCC1)C(=O)CO2`: the max response was -3.08% (inactive).

On to `COc1ccc2nc(Nc3nc4ccc(NC(C)=O)cc4s3)sc2c1`, for which the max response is 6.12% (inactive).

As for `CN1CCC(=O)N([C@H](CO)Cc2ccccc2)CC1`, the max response was 1.38% (inactive).

On to `Cc1ccc(N2CCN(C(=O)c3cccs3)CC2)c(C)c1`, for which the max response was 1.82% (inactive).

Regarding `O=C(NC(=O)c1cc(OCC(F)(F)F)ccc1OCC(F)(F)F)Nc1ccccc1`, the max response is 8.68% (active).

In the case of `COc1cc(Cl)ccc1OCc1cc(C(=O)N2CC[C@@H]3CCCC[C@H]3C2)no1`, the max response was 38.6% (active).

For `CCN(c1ccc(NC(=O)COC(=O)CCc2nc3ccccc3n2-c2ccccc2)cc1)C(C)C`, the max response is 6.5% (inactive).

As to `COc1ccc(Nc2ncnc3ccc(Br)cc23)c(OC)c1`, the max response was 26.7% (active).

In the case of `CC(C)c1ccc(N2CCN(C(=O)c3ccccc3NC(=O)/C=C(\C(=O)O)c3ccccc3)CC2)cc1`, the max response was 24.6% (inactive).

Consider `Cn1c(CCCOc2ccc(Cl)cc2Cl)n[nH]c1=S`, for which the max response was 16.1% (active).

Turning to `O=C(/C=C/c1ccc(Cl)cc1Cl)c1cccnc1`, the max response was 2.63% (inactive).
